Experimental data from ChEMBL document CHEMBL3988442, “University of Dundee, Small-Polar-MMV Screening Library” (2021).
For some assays here: Potency and affinity values are given separately.

What was measured:
Design in all cases: scale not given: direction of the effect not stated beside the values
[1] = target: Protein translocase subunit SecA (Escherichia coli (strain K12)) (UniProt P10408); assay: Assay to Identify E. coli SecA ATPase Inhibitors; type: functional; settings: 30 µM
[2] = target: T1, Ubiquitin-activating enzyme e1, putative (Leishmania donovani (strain BPK282A1)) (UniProt E9BSI1); assay: Leishmania donovani Ubiquitin Activating Enzyme (LdE1); type: functional; settings: 30 µM
T1 sequence (whole entry): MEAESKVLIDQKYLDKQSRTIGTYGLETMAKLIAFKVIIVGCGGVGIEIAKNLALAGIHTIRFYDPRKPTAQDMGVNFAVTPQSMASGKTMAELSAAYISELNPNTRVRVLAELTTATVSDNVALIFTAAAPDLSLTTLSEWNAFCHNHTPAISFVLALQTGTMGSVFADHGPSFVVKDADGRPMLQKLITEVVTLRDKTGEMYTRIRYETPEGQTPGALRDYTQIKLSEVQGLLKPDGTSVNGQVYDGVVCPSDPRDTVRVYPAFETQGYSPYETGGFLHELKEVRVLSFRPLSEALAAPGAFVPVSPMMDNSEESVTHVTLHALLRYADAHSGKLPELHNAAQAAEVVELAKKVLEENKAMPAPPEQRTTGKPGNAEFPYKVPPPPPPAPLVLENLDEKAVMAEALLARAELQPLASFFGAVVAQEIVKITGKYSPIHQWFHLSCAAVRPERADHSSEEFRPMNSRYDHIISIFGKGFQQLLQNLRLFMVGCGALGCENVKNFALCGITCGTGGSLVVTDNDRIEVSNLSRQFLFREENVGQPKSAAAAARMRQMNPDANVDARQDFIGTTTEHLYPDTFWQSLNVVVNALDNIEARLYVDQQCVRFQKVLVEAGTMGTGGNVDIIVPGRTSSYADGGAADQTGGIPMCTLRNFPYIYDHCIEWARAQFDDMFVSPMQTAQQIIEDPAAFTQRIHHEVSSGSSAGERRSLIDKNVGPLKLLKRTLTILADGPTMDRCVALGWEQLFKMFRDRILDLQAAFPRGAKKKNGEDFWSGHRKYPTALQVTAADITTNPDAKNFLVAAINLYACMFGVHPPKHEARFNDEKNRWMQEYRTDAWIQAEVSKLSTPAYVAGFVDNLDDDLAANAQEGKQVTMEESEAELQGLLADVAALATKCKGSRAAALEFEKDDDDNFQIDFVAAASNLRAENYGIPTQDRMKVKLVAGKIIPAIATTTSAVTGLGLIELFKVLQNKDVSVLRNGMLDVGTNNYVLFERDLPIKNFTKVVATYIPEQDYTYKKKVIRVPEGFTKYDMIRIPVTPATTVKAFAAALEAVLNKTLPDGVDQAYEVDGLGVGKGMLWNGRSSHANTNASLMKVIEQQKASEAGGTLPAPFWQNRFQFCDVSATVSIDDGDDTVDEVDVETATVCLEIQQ

[3] = target: AMP-activated protein kinase, AMPK (Homo sapiens) (UniProt P54646+O43741+P54619+Q9UGJ0+Q9Y478+Q13131+Q9UGI9); assay: AMP-dependent Kinase enzyme assay. An in vitro enzyme assay that detects ADP turnover that is directly proportional to AMPK activity. This uses naive AMPK that is activated during the assay with MK-8722; type: functional; settings: 30 µM
[4] = target: Sialic acid-binding Ig-like lectin 9 (Homo sapiens) (UniProt Q9Y336); assay: Hs-Siglec9 ALPHAscreen SOP 20170721; settings: 10 µM
Sialic acid-binding Ig-like lectin 9 (Homo sapiens), sequence (Q9Y336 whole entry): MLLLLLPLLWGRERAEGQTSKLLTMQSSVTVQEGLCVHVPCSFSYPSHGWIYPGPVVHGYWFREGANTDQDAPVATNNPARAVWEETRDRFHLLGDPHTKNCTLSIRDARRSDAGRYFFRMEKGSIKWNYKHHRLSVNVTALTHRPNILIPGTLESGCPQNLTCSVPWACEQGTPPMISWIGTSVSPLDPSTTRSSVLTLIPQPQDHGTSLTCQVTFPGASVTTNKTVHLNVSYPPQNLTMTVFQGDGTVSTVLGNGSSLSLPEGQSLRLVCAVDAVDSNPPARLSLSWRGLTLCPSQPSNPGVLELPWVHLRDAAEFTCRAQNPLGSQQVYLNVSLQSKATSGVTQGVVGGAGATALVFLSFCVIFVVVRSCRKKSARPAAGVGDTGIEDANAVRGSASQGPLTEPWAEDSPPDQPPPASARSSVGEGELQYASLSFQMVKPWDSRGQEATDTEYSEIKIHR

Trypanosoma cruzi = assay: Trypanosoma cruzi phosphomannomutase and mannose-1-phosphate guanylyltransferase assay; type: functional; settings: 10 µM
[5] = target: T2, Arginase-2, mitochondrial (Homo sapiens) (UniProt P78540); assay: in vitro enzyme assay to detect the production of urea directly proportional to the activity of Arginase II; type: functional; settings: 33.3 µM; also: in the data most compounds retested in dose-response had high values
T2 sequence (whole entry): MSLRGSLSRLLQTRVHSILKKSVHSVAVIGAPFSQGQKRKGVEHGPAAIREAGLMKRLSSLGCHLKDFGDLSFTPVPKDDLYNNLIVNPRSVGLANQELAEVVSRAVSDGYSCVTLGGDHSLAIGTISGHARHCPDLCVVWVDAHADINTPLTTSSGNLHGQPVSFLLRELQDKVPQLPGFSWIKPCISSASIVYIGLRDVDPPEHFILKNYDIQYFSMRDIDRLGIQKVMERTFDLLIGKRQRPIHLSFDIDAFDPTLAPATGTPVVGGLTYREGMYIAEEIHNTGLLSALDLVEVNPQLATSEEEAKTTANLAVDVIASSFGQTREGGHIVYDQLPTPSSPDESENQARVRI

[6] = target: T3, Proteasome subunit beta (Trypanosoma cruzi) (UniProt O96673); assay: Trypanosoma cruzi proteasome chymotrypsin-like activity (TcProtChymo) assay.; also: in the data most compounds retested in dose-response had high values; type: functional; settings: 9.37 µM
T3 sequence (whole entry): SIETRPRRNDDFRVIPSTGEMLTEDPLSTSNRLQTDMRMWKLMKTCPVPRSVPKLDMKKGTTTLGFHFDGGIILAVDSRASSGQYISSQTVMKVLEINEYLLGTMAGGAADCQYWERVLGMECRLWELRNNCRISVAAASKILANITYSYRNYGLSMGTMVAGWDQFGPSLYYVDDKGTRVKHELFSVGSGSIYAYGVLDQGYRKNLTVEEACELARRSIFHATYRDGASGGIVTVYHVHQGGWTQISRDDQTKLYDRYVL

Homo sapiens = species on record: Homo sapiens; assay: To identify inhibition of the IFN signalling (Jak-Stat) pathway via expression of an eGFP reporter gene under the control of an IFN-stimulated response element (ISRE) containing MxA promoter.; type: functional; settings: 30 µM
[7] = target: T4, Tyrosyl-tRNA synthetase, putative (Trypanosoma cruzi (strain CL Brener)) (UniProt Q4DSP6); assay: Trypanosoma cruzi tyrosyl tRNA synthetase (TcYRS) _High Tyrosine SOP; type: functional; settings: 30 µM; also: in the data most compounds retested in dose-response had high values
T4 sequence (whole entry): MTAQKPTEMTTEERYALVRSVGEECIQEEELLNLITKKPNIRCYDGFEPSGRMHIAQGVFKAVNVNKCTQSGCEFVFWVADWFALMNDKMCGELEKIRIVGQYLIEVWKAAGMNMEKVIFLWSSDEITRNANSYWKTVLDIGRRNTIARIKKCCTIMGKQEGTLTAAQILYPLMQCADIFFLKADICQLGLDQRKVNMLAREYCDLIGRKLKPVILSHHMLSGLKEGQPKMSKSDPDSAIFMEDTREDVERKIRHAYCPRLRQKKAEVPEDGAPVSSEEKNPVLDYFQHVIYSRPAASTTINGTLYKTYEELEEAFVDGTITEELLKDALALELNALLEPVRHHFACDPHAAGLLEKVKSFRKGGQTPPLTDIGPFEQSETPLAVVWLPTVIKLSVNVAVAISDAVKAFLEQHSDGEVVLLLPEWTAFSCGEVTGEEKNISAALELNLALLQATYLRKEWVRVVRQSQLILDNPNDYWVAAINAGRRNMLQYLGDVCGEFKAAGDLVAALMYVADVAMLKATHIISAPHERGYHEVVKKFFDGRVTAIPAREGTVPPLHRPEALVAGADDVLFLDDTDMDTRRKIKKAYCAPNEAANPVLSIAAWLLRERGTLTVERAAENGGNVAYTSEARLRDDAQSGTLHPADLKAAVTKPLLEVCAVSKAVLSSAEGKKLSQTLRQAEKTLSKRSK

[8] = target: T4, Tyrosyl-tRNA synthetase, putative (Trypanosoma cruzi (strain CL Brener)); assay: Trypanosoma cruzi tyrosyl tRNA synthetase (TcYRS) SOP; type: functional; settings: 30 µM
[9] = target: Chromo domain-containing protein 1 (Saccharomyces cerevisiae (strain ATCC 204508 / S288c) (Baker's yeast)) (UniProt P32657); assay: ScCHD-1 Enzyme Inhibition Assay; type: functional; settings: 30 µM; also: in the data most compounds retested in dose-response had high values
Chromo domain-containing protein 1 (Saccharomyces cerevisiae (strain ATCC 204508 / S288c) (Baker's yeast)), sequence (P32657 whole entry, the tested form may be a part): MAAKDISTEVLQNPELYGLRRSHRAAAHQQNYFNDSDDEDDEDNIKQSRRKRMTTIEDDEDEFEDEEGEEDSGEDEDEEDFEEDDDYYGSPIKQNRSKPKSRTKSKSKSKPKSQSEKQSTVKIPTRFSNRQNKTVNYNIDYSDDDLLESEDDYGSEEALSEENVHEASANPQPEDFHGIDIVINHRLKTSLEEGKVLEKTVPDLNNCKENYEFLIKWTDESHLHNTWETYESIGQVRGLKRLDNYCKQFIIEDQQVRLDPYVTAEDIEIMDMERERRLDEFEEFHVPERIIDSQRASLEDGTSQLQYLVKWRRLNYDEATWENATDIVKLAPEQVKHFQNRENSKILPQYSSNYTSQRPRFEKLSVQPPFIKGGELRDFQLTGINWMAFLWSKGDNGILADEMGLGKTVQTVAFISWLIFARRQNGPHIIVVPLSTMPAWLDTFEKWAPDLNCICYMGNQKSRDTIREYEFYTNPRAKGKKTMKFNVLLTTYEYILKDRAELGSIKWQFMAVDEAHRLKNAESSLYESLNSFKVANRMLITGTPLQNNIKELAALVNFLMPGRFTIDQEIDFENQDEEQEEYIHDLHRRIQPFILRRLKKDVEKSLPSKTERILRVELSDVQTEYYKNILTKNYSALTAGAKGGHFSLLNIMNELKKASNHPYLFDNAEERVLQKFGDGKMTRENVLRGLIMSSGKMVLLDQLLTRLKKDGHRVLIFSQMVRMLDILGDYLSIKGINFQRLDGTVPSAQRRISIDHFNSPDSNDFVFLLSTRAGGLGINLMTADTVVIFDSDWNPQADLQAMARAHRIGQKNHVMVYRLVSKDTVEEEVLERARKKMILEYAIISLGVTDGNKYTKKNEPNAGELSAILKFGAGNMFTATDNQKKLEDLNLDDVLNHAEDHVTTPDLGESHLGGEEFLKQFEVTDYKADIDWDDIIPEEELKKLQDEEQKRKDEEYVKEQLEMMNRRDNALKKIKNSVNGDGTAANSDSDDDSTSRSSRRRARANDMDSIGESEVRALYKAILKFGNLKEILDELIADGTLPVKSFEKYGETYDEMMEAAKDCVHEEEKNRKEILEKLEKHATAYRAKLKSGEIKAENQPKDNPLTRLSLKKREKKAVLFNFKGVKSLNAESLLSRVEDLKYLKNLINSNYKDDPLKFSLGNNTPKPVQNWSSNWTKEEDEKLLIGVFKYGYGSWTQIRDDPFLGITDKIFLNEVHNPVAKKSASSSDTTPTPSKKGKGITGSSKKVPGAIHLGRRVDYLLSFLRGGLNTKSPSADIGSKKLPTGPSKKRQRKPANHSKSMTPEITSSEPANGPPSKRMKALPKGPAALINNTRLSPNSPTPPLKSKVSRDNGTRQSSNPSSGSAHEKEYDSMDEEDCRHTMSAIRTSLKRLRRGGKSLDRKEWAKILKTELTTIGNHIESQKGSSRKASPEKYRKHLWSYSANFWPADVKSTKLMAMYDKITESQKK

Protein translocase subunit SecA (Escherichia coli (strain K12)), sequence (P10408 whole entry): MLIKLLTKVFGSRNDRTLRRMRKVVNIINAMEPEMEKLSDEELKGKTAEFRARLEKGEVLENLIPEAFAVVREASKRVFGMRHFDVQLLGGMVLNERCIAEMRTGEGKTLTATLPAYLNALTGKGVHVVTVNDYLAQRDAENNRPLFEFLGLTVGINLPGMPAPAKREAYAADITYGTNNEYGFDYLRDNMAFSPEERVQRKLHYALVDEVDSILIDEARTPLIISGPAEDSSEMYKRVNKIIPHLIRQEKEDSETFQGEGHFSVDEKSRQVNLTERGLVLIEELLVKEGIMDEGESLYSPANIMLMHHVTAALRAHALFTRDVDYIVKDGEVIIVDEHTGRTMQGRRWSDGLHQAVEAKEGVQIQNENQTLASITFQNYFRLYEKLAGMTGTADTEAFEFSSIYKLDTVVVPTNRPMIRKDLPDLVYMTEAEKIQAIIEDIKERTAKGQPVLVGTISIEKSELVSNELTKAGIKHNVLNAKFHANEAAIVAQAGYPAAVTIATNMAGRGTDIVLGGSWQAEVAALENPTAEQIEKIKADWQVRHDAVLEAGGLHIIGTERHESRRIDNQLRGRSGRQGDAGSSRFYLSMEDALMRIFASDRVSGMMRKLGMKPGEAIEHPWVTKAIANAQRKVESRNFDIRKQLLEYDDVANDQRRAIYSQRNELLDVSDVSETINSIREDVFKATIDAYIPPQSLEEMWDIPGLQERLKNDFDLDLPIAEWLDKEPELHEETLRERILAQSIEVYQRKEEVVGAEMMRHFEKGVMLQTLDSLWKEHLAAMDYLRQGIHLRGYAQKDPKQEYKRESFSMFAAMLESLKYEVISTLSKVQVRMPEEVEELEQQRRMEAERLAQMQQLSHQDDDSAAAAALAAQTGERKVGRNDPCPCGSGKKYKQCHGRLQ

| Structure (SMILES) | Percent Effect [1] | Percent Effect [2] | Percent Effect [3] | Percent Effect [4] | Percent Effect (Trypanosoma cruzi) | Percent Effect [5] | Percent Effect [6] | Percent Effect (Homo sapiens) | Percent Effect [7] | Percent Effect [8] | Percent Effect [9] |
| --- | --- | --- | --- | --- | --- | --- | --- | --- | --- | --- | --- |
| COCC(=O)N1CCN(Cc2coc(-c3cccc(F)c3)n2)CC1 | -5.28% | 0% | 2.98% | 4.95% | -2.62% | 0% | 1.18% | 9.99% | 8.74% | 7.32% | 1.75% |
| CC(C)[C@H](NC(=O)NC1CCS(=O)(=O)C1)C(=O)NCc1ccccc1Cl (some centres not stated) | -0.711% | -6.67% | 4.79% | 4.22% | -6.88% | -4.05% | 3.51% | -4.73% | -5.29% | -2.56% | 1.25% |
| O=C1NCC[C@]12CN(Cc1ccoc1)C[C@H]2c1ccccc1 | 4.22% | 15.6% | 11.9% | -15.6% | -8.38% | 1.94% | 13.8% | 11% | 4.23% | 6.41% | -8.29% |
| COC(=O)C1CCN(C(=O)CN2CCN(c3cccc(C)c3)CC2)CC1 | -1.93% | 2.74% | 1.05% | 3.16% | -7.54% | -1.6% | 8.65% | 0.408% | 5.21% | 16.1% | -1.41% |
| COc1ccc(OC)c(-c2nc(CN(C)Cc3nncn3C)c(C)o2)c1 | -4.01% | 11% | 12% | -0.646% | -1.57% | 0.909% | 13.7% | -0.225% | 7.53% | 15% | -5.1% |
| Cc1cc(C)n(CC(=O)N2CCC(c3nc(C)no3)CC2)n1 | -2.79% | 9.72% | 3.9% | -0.831% | 2.43% | 3.09% | 9.3% | -22.2% | 3.16% | 5.13% | -4.51% |
| O=C(NCCc1csc(N2CCCC2)n1)N(C1CCCC1)C1CC1 | 0.399% | -5.33% | -9.08% | 16% | -1.66% | 2.08% | 27.4% | 6.62% | 12.6% | 11.1% | -6.87% |
| Cc1ccc(C2COCCN2C(=O)c2ccc(N(C)C)cc2)o1 (configuration not stated) | -1.88% | 10.7% | -8.36% | 13.4% | 3.02% | 13.5% | 15.9% | 19.2% | 2.73% | 18.5% | -4.41% |
| Cc1nc(-c2ccsc2)ccc1C(=O)O | -3.65% | 4.17% | 0.691% | -1% | 0.68% | 2.65% | 21.9% | -3.42% | 5.26% | 10.3% | -3.62% |
| CCc1nc(C2CCCN(C(=O)c3ccc(OC(C)C)nc3)C2)no1 (configuration not stated) | -8.81% | 5.2% | -0.62% | -8.98% | -3.43% | 3.16% | 1.05% | 15.9% | -0.952% | 0% | -17.8% |
| O=C1O[C@@H]2CN(Cc3ccccc3)C[C@@H]2N1CCCN1CCOCC1 | -6.39% | 2.67% | -0.894% | 2% | -3.8% | -0.521% | 15.2% | 20% | 4.92% | 11.1% | -5.71% |
| Cc1ccc(-n2nnc(C(=O)NS(C)(=O)=O)c2C2CC2)cc1 | -1.84% | 0% | -7.9% | 0.772% | 7.52% | -1.66% | -0.179% | 12.9% | 2.97% | 13.4% | 3.65% |
| CS(=O)(=O)N1CCOCC2(CN(Cc3ccco3)CCO2)C1 (configuration not stated) | -1.05% | 5.48% | 3.7% | 1.39% | -1.19% | 4.79% | 5.39% | 1.38% | 6.25% | 11.1% | 0.698% |
| CNC(=O)[C@H]1C[C@@H]2CN(S(=O)(=O)c3ccccc3)C[C@@H]2N1C | -2.19% | -5.2% | 3.6% | 3.49% | -0.492% | -13.8% | 1.83% | 6.5% | 2.15% | -1.24% | 2.52% |
| Cc1cc(N2CCN(Cc3ccccc3)CC(O)C2)cc(C)n1 (configuration not stated) | -7.08% | -2.7% | 1.17% | 11.4% | -1.74% | -3.81% | 2.07% | 20.1% | -0.529% | 4.88% | -1.99% |
| O=C(Nc1cccnc1)[C@H]1CO[C@H]2CCN(c3ncc(F)cn3)C[C@H]2C1 | -3.71% | 5.33% | 2.01% | 4.5% | 0% | -55% | 11.6% | -7% | 8.33% | 5% | -9.48% |
| CC(C)c1noc(CN2CCC3(CCCO3)CCC2=O)n1 (configuration not stated) | -8.4% | 2.67% | 0.336% | -1.54% | -3.8% | -0.521% | 2.27% | 25.6% | 1.64% | 6.17% | -6.74% |
| Cc1nc(CN(C)C2CCN(CC(=O)N3CCOCC3)C2)no1 (configuration not stated) | -3.5% | 18.9% | -5.27% | -3.82% | -3.62% | -3.14% | 1.98% | 1.74% | 5.94% | 18.3% | -3.28% |
| Cc1nc(N2CCCCC2)ncc1C(=O)N1CC(C)(C)[C@@](C)(O)C1 | -4.9% | 0% | -4.56% | 7.93% | -2.05% | 4.22% | -6.09% | 7.42% | 8.6% | 6.17% | -1.76% |
| CCNc1cc2c(nn1)CCN(C(=O)c1cccc3c1OCCO3)C2 | -5.14% | 7.79% | -15.3% | 14.1% | 5.99% | -6.76% | 15.4% | 1.1% | 5.83% | 14.6% | -10.8% |
| O=C(COC(=O)Cc1cccs1)NCc1cccc(NC(=O)C2CC2)c1 | -4.92% | 21.1% | 1.38% | -10.9% | -3.27% | -1.08% | 3.47% | 4.04% | 5.42% | 16.1% | -4.73% |
| Cc1cc(C)n(CC(=O)N(C)Cc2csc(-c3cccs3)n2)c(=O)n1 | 0.251% | 0% | -4.15% | 2.64% | 1.66% | 7.29% | 19.5% | 17.8% | 6.01% | 18.5% | -6.32% |
